We go through 72 compounds from the antibiotic and cytotoxicity screens of Wong et al. (2023).

The whole screen tested about 39,000 compounds, of which about 3,300 (8.5%) were called active. The list comes from a sample in which actives are over-represented; it also holds similar structures and randomly drawn compounds.

The test system of this assay is HepG2. In words: cytotoxicity call (relative viability < 0.9). To be noted: 10 µM.
With `C#CC1(O)CCC2C3CCC4=CC(=O)CCC4C3CCC21C` (configuration not stated), the cytotoxicity call was “inactive”.

Turning to `C[C@H]1CN([C@@H](C)CO)C(=O)c2cccc(NC(=O)C3CCCCC3)c2O[C@@H]1CN(C)Cc1ccc(C(=O)Nc2ccccc2N)cc1`, the cytotoxicity call is “inactive”.

Take `C[C@@H]1CN([C@@H](C)CO)C(=O)c2cc(NC(=O)Nc3ccccc3)ccc2O[C@@H](C)CCCCO[C@@H]1CN(C)Cc1ccc2c(c1)OCO2`: the cytotoxicity call was “active”.

Take `C[C@H]1CCCCO[C@H](CN(C)Cc2ccc(C(F)(F)F)cc2)[C@@H](C)CN([C@@H](C)CO)C(=O)c2cc(NC(=O)Nc3ccccc3)ccc2O1`: the cytotoxicity call was “active”.

For the compound `C[C@@H]1CCCCO[C@H](CN(C)Cc2ccc(C(F)(F)F)cc2)[C@@H](C)CN([C@@H](C)CO)C(=O)c2cc(NS(=O)(=O)c3ccc(Cl)cc3)ccc2O1`, the cytotoxicity call is “active”.

On to `CCCCC[C@H]1C[C@H](O[C@H]2O[C@@H](CO)[C@@H](O)[C@@H](O)[C@@H]2O)CC(=O)O1`, for which the cytotoxicity call was “inactive”.

Consider `C[C@@H]1CN([C@@H](C)CO)C(=O)c2cc(NS(=O)(=O)c3cccs3)ccc2O[C@@H]1CN(C)C(=O)Nc1cccc2ccccc12`, for which the cytotoxicity call is “inactive”.

As for `C[C@@H]1CCCCO[C@@H](CN(C)S(=O)(=O)c2ccc(Cl)cc2)[C@@H](C)CN([C@@H](C)CO)C(=O)c2cc(NC(=O)Nc3ccccc3)ccc2O1`, the cytotoxicity call is “inactive”.

Take `Cc1cn(-c2cc(NC(=O)c3ccc(C)c(Nc4nccc(-c5cccnc5)n4)c3)cc(C(F)(F)F)c2)cn1`: the cytotoxicity call is “active”.

`Cc1noc(C)c1NC(=O)N(C)C[C@H]1Oc2ccc(NS(=O)(=O)c3ccccc3)cc2C(=O)N([C@H](C)CO)C[C@H]1C`: the cytotoxicity call was “inactive”.

Turning to `CS(=O)(=O)N1CCCn2c(nnc2Cn2cccn2)C1`, the cytotoxicity call was “inactive”.

Take `C[C@@H]1CN([C@@H](C)CO)C(=O)Cc2cc(NC(=O)C3CCCCC3)ccc2O[C@@H]1CN(C)S(=O)(=O)c1cn(C)cn1`: the cytotoxicity call was “inactive”.

Regarding `C[C@@H]1CN([C@H](C)CO)C(=O)Cc2cc(NC(=O)Nc3ccc(F)cc3)ccc2O[C@@H]1CN(C)Cc1ccc(C(F)(F)F)cc1`, the cytotoxicity call is “active”.

For `OC[C@@H]1CC[C@@H]2O[C@H](CCc3ccc(C#CCc4ccccc4)cc3)[C@@H](n3cc(-c4ccccc4)nn3)C[C@@H]2O1`, the cytotoxicity call was “inactive”.

In the case of `COc1ccc(CNC(=O)N(C)C[C@@H]2OCc3ccccc3-c3c(n(C)c4ccccc34)C(=O)N([C@@H](C)CO)C[C@H]2C)cc1`, the cytotoxicity call is “inactive”.

`C[C@@H]1CCCCO[C@H](CN(C)C(=O)CCC(F)(F)F)[C@@H](C)CN([C@H](C)CO)C(=O)c2cc(NC(=O)Nc3ccccc3)ccc2O1`: the cytotoxicity call is “inactive”.

Consider `CC(=O)N[C@@H](Cc1cccc(F)c1)C(=O)O`, for which the cytotoxicity call was “inactive”.

Turning to `C[C@@H]1CN([C@@H](C)CO)C(=O)c2cccc(NS(=O)(=O)c3ccc(F)cc3)c2O[C@H]1CN(C)CC1CC1`, the cytotoxicity call was “inactive”.

Consider `O=C(C[C@H]1CC[C@H]2[C@@H](COC[C@@H](O)CN2S(=O)(=O)c2ccc(F)cc2)O1)N1CCc2ccccc2C1`, for which the cytotoxicity call was “inactive”.

Take `Cc1noc(C)c1NC(=O)N(C)C[C@H]1Oc2ccc(NC(=O)c3ccncc3)cc2C(=O)N([C@@H](C)CO)C[C@H]1C`: the cytotoxicity call is “inactive”.

Consider `CCc1ccc(/C=C2\SC(=O)N(CCCCCCNC(=O)c3ccc(Nc4ccc([N+](=O)[O-])c5nonc45)cc3)C2=O)cc1`, for which the cytotoxicity call was “inactive”.

On to `C[C@H]1CN([C@@H](C)CO)S(=O)(=O)c2ccc(C#Cc3ccccc3)cc2O[C@@H]1CN(C)C(=O)Cc1ccccn1`, for which the cytotoxicity call was “inactive”.

Consider `C[C@@H]1CN([C@@H](C)CO)C(=O)c2cc(NC(=O)Cc3ccccc3)ccc2O[C@@H](C)CCCCO[C@@H]1CN(C)S(=O)(=O)c1ccc(F)cc1`, for which the cytotoxicity call is “inactive”.

Regarding `C[C@@H]1CCCCO[C@@H](CN(C)C(=O)Nc2ccc3c(c2)OCO3)[C@@H](C)CN([C@H](C)CO)C(=O)c2cc(NC(=O)Nc3cccc4ccccc34)ccc2O1`, the cytotoxicity call was “inactive”.

For `Nc1cc(=O)nc(N)[nH]1`, the cytotoxicity call is “inactive”.

As to `COc1ccc2c3c(n(c2c1)C)[C@H](CO)N(CC1CCCC1)C[C@]13CCN(CC1)C(=O)Nc1ccccc1`, the cytotoxicity call is “inactive”.

As for `COc1ccc(S(=O)(=O)N(C)C[C@@H]2Oc3c(NS(=O)(=O)c4ccccc4)cccc3C(=O)N([C@H](C)CO)C[C@H]2C)cc1`, the cytotoxicity call is “inactive”.

As to `COc1ccc(S(=O)(=O)N(C)C[C@@H]2Oc3ncc(-c4cccc(OC)c4)cc3C(=O)N([C@H](C)CO)C[C@@H]2C)cc1`, the cytotoxicity call was “inactive”.

On to `CCOC(=O)[C@H](Cc1c[nH]c2ccccc12)NC(=O)Cn1cc(C(=O)NO)nn1`, for which the cytotoxicity call was “inactive”.

Take `COCC#Cc1cnc2c(c1)C(=O)N([C@@H](C)CO)C[C@H](C)[C@H](CN(C)C(C)=O)O2`: the cytotoxicity call was “inactive”.

`C[C@H](CO)N1C[C@H](C)[C@@H](CN(C)S(=O)(=O)c2ccccc2)Oc2ccc(NC(=O)Nc3cccc4ccccc34)cc2C1=O`: the cytotoxicity call was “inactive”.

For `CC(C)C#Cc1ccc2c(c1)O[C@@H](CN(C)S(=O)(=O)c1cn(C)cn1)[C@H](C)CN([C@H](C)CO)S2(=O)=O`, the cytotoxicity call is “inactive”.

On to `C[C@H](CO)N1C[C@H](C)[C@@H](CN(C)Cc2ccc(C(F)(F)F)cc2)Oc2ccc(NC(=O)Nc3ccc(C(F)(F)F)cc3)cc2CC1=O`, for which the cytotoxicity call is “active”.

Turning to `Cc1noc(C)c1S(=O)(=O)Nc1ccc2c(c1)CC(=O)N([C@H](C)CO)C[C@H](C)[C@H](CN(C)S(=O)(=O)c1ccccc1)O2`, the cytotoxicity call was “inactive”.

For the compound `C[C@@H]1CN([C@H](C)CO)C(=O)c2cc(NC(=O)CCC(F)(F)F)ccc2O[C@H]1CN(C)Cc1ccc(C(=O)Nc2ccccc2N)cc1`, the cytotoxicity call is “inactive”.

Consider `COc1ccc2c(c1)c(CC(=O)OCC(=O)O)c(C)n2C(=O)c1ccc(Cl)cc1`, for which the cytotoxicity call was “inactive”.

As for `C[C@@H]1CN([C@H](C)CO)C(=O)c2cccc(NC(=O)Nc3ccccc3)c2O[C@@H]1CN(C)Cc1ccc(C(=O)Nc2ccccc2N)cc1`, the cytotoxicity call was “inactive”.

Consider `COc1cccc(S(=O)(=O)N(C)C[C@@H]2Oc3ncc(C#CCC(C)C)cc3C(=O)N([C@H](C)CO)C[C@H]2C)c1`, for which the cytotoxicity call was “inactive”.

Turning to `CN(C)CC(=O)N1CC2(C1)[C@H](c1ccccc1)[C@H](CO)N2S(C)(=O)=O`, the cytotoxicity call is “inactive”.

Turning to `Cc1ccc(S(=O)(=O)N(C)C[C@H]2Oc3c(NS(=O)(=O)c4cn(C)cn4)cccc3C(=O)N([C@H](C)CO)C[C@H]2C)cc1`, the cytotoxicity call is “inactive”.

For the compound `C[C@@H]1CCCCO[C@H](CN(C)Cc2ccncc2)[C@@H](C)CN([C@@H](C)CO)C(=O)c2cc(NC(=O)Nc3ccc4c(c3)OCO4)ccc2O1`, the cytotoxicity call is “inactive”.

Regarding `C[C@H](CO)N1C[C@H](C)[C@H](CN(C)C(=O)Nc2ccccc2C(F)(F)F)OCc2ccccc2-c2c(n(C)c3ccccc23)C1=O`, the cytotoxicity call was “inactive”.

Consider `C[C@H](CO)N1C[C@H](C)[C@@H](CN(C)C(=O)Nc2ccc(C(F)(F)F)cc2)Oc2ccc(NC(=O)C3CCCCC3)cc2CC1=O`, for which the cytotoxicity call was “inactive”.

In the case of `C[C@H](CO)N1C[C@H](C)[C@H](CN(C)S(=O)(=O)c2ccc(F)cc2)Oc2c(NS(=O)(=O)c3ccccc3)cccc2C1=O`, the cytotoxicity call is “inactive”.

As to `Cc1ccc(S(=O)(=O)Nc2ccc3c(c2)CC(=O)N([C@H](C)CO)C[C@H](C)[C@@H](CN(C)Cc2ccc(-c4ccccc4)cc2)O3)cc1`, the cytotoxicity call was “active”.

Turning to `O=C(Cc1nn[nH]n1)NS(=O)(=O)c1ccccc1`, the cytotoxicity call was “inactive”.

As for `CCS(=O)(=O)Nc1ccc2c(c1)C(=O)N(C)[C@@H]1CC[C@H](CC(=O)N3CCN(C)CC3)O[C@@H]1CO2`, the cytotoxicity call was “inactive”.

Consider `Cc1noc(C)c1S(=O)(=O)Nc1ccc2c(c1)C(=O)N([C@H](C)CO)C[C@@H](C)[C@@H](CN(C)Cc1ccc(-c3ccccc3)cc1)O2`, for which the cytotoxicity call was “inactive”.

As to `C[C@@H]1CN([C@H](C)CO)S(=O)(=O)c2ccc(C#Cc3cccnc3)cc2O[C@H]1CN(C)CC1CCCC1`, the cytotoxicity call is “inactive”.

With `Cc1ccc(S(=O)(=O)N(C)C[C@H]2OCCCC[C@@H](C)Oc3ccc(NS(=O)(=O)c4ccc(Cl)cc4)cc3C(=O)N([C@H](C)CO)C[C@@H]2C)cc1`, the cytotoxicity call is “inactive”.

With `Cc1cc(Nc2ncc(Cl)c(Nc3ccccc3S(=O)(=O)C(C)C)n2)c(OC(C)C)cc1C1CCNCC1`, the cytotoxicity call was “active”.

Consider `CCCSc1nc(N[C@@H]2C[C@H]2c2ccc(F)c(F)c2)c2nnn([C@@H]3C[C@H](OCCO)[C@@H](O)[C@H]3O)c2n1`, for which the cytotoxicity call was “inactive”.

With `Cc1ccc(S(=O)(=O)N(C)C[C@H]2Oc3c(NS(C)(=O)=O)cccc3C(=O)N([C@H](C)CO)C[C@@H]2C)cc1`, the cytotoxicity call is “inactive”.

Regarding `CCC/C=C1\OC(=O)c2ccccc21`, the cytotoxicity call was “inactive”.

Regarding `C[C@H](CO)N1C[C@H](C)[C@@H](CN(C)CC2CCCCC2)OCCCC[C@H](C)Oc2ccc(NC(=O)Nc3ccc(C(F)(F)F)cc3)cc2C1=O`, the cytotoxicity call is “active”.

`CNCCC(Oc1cccc2ccccc12)c1cccs1.Cl` (configuration not stated): the cytotoxicity call is “active”.

As to `Cc1ccc(S(=O)(=O)Nc2ccc3c(c2)C(=O)N([C@@H](C)CO)C[C@H](C)[C@H](CN(C)C(=O)Nc2c(C)noc2C)OCCCC[C@H](C)O3)cc1`, the cytotoxicity call is “inactive”.

Take `COc1ccccc1C#Cc1cnc2c(c1)C(=O)N([C@@H](C)CO)C[C@@H](C)[C@H](CN(C)C(=O)c1ccc3c(c1)OCO3)O2`: the cytotoxicity call is “inactive”.

As to `CO[C@H]1CN(C)C(=O)c2ccc(NS(C)(=O)=O)cc2OC[C@@H](C)N(C(=O)CN(C)C)C[C@H]1C`, the cytotoxicity call was “inactive”.

As for `C[C@H](CO)N1C[C@H](C)[C@@H](CN(C)Cc2ccc3c(c2)OCO3)Oc2ccc(NC(=O)Cn3cnnn3)cc2C1=O`, the cytotoxicity call is “inactive”.

In the case of `C[C@H](CO)N1C[C@H](C)[C@H](CN(C)S(=O)(=O)c2ccc(Cl)cc2)Oc2ccc(NC(=O)Nc3cccc4ccccc34)cc2CC1=O`, the cytotoxicity call is “active”.

Take `CC(C)N(CCCNC(=O)Nc1ccc(C(C)(C)C)cc1)C[C@H]1O[C@@H](n2cnc3c(N)ncnc32)[C@@H](O)[C@H]1O`: the cytotoxicity call is “inactive”.

`C[C@@H]1CN([C@H](C)CO)C(=O)CCCn2nncc2CO[C@@H]1CN(C)S(=O)(=O)c1ccc(Cl)cc1`: the cytotoxicity call is “inactive”.

Consider `CC1(C)CC(=O)c2c(C(F)(F)F)nn(-c3ccc(C(N)=O)c(O[C@H]4CC[C@H](N)CC4)c3)c2C1`, for which the cytotoxicity call was “inactive”.

For the compound `C[C@H](O)C#Cc1ccc2c(c1)O[C@H](CN(C)C)[C@H](C)CN([C@H](C)CO)S2(=O)=O`, the cytotoxicity call was “inactive”.

Take `Cc1ccc(S(=O)(=O)Nc2ccc3c(c2)C(=O)N([C@@H](C)CO)C[C@H](C)[C@@H](CN(C)Cc2ccc(Cl)c(Cl)c2)O3)cc1`: the cytotoxicity call is “inactive”.

Regarding `CCCCC(=O)OC1(C(=O)CO)C(C)CC2C3CCC4=CC(=O)C=CC4(C)C3(F)C(O)CC21C` (configuration not stated), the cytotoxicity call is “inactive”.

Take `NCCCC[C@@H](N)C(=O)N[C@@H](Cc1c[nH]c2ccccc12)C(=O)N[C@@H](CCCCN)C(=O)O`: the cytotoxicity call is “inactive”.

In the case of `COc1ccc(CN(C)C[C@H]2Oc3ccc(NC(=O)Nc4cccc5ccccc45)cc3C(=O)N([C@H](C)CO)C[C@@H]2C)cc1`, the cytotoxicity call was “inactive”.

Regarding `COC[C@H](C)N1C[C@H](C)[C@@H](CN(C)Cc2ccc(Oc3ccccc3)cc2)Oc2c(NC(=O)c3ccncc3)cccc2C1=O`, the cytotoxicity call is “active”.

Regarding `C#CC1(OC(C)=O)CCC2C3CCC4=CC(=NO)CCC4C3CCC21CC` (configuration not stated), the cytotoxicity call is “active”.

On to `C[C@@H]1CN([C@@H](C)CO)C(=O)c2cccc(NC(=O)c3ccncc3)c2O[C@H]1CN(C)S(=O)(=O)c1cn(C)cn1`, for which the cytotoxicity call was “active”.
